Ecoli rRNA inh: reduced GFP signal of wild-type E. coli, primary screen, bacterial rRNA inhibitor project, GFP/RFP fluorescence, OD600, single point; E. coli WT GFP vs humanized-ribosome RFP mutants, 24 h; hits give low values; DMSO median 0, no signal -100; GFP signal change (wild-type ribosome), % (concentration not given with the values); actives 1.6% (n = 350,000); AID 720706, 2013;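 active means significant combined selectivity score with lowered wild-type GFP, culture density cut under 30%, mutant RFP and density less affected; inactive means any of these conditions unmet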
AF4-AF9 inh: inhibitors of AF4 peptide binding to AF9, primary screen, biochemical, AlphaScreen, biotin-AF4 peptide, FLAG-AF9, single point; Protein AF-9 (Homo sapiens), P42568; inhibition, % at 10 µM; actives 0.47% (n = 350,000); AID 651704, 2012;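 active means every replicate reaching a set inhibition limit, whatever the replicate mean, cut at about 25% in these data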;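 further: 0% = plate neutral control median and 100% = total signal loss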
Wnt bcat act: Wnt/beta-catenin pathway activators, primary screen, cell-based, plate reader, single point; Wnt/beta-catenin reporter cell assay, activator; activation, % at 9.35 µM; actives 1.2% (n = 300,000); in the data active means activation above about 30%, passing the limit was not always enough;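 further: 0% = neutral control wells and 100% = positive control wells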
esBAF inh: Bmi1 luciferase reporter increase in mESCs, primary screen, esBAF inhibitor project, mouse ES cells, Bmi1 luciferase knock-in, single point; 24 h; 100% = twice the neutral-well signal; reporter increase, % at 12.5 µM; actives 2% (n = 350,000); AID 602393, 2012; in the data active means activation above about 40%;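 further: 0% = median of the plate's neutral control wells and 100% = double that signal; a rise in the Bmi1 reporter signal indicates esBAF inhibition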
MITF TRPM1 HTS: activators of MITF-driven TRPM1 promoter reporter, primary screen, cell-based, SK-MEL-5, luciferase, single point; SK-MEL-5 TRPM1-promoter luciferase, 24 h; % of positive control, neutral wells = 0; activation, % at 12.5 µM; actives 0.75% (n = 300,000); AID 588334, 2011;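 active means mean activation of at least 80% with every replicate also reaching 80%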;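 further: 0% = neutral control wells and 100% = parthenolide positive control wells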
An asterisk follows results filed as active; ? = inconclusive; . = no result given. Rows were chosen to be rich in hits. Some 3.7% of all compounds tested hit in one or more screens of this group.

SMILES | Ecoli rRNA inh | AF4-AF9 inh | Wnt bcat act | esBAF inh | MITF TRPM1 HTS
CCN(CC)CCN1C(=O)/C(=C\c2ccc(Cl)c([N+](=O)[O-])c2)SC1=Nc1ccc(OC)cc1 | -12 | 19 | -11 | 1 | -94
COc1ccccc1NC(=O)c1cc(S(=O)(=O)N2CCc3ccccc32)ccc1F | 14 | -2 | -1 | -2 | -2
CC(C)(C)c1ccc(C(=O)CS(=O)(=O)c2ccccc2)cc1 | . | . | . | 9 | 108*
Cc1ccc(Cn2nnc(C(=O)Nc3cccc(C)c3C)c2N)cc1 | -5 | . | -4 | 12 | 4
Cn1nc(C(=O)Nc2ccccc2N2CCOCC2)ccc1=O | -4 | -3 | 1 | 0 | 11
CN(C)c1ccc(CNC(=O)C2(C)Cc3c(-c4ccc5c(c4)OCO5)ccnc3O2)cc1 (stereo not given) | -15* | ? | 1 | -26 | .
N#Cc1ccccc1OCc1nnc(-c2ccccc2Br)o1 | -5 | 2 | 29 | 55* | 159*
Oc1c(C=C2N=c3ccccc3=N2)sc(=S)n1-c1ccc(F)cc1 | . | . | -1 | 12 | 6
COc1ccc(-c2nnc3c4ccccc4c(C)nn23)cc1 | . | . | 47* | 72* | 18
O=C(Nc1nnc(SCc2ccc(F)cc2)s1)C1=COCCO1 | . | 2 | -4 | 48* | 23
NS(=O)(=O)c1ccc(NC(=O)c2ccc(S(=O)(=O)N3CCCCCC3)cc2)cc1 | -20* | -6 | -5 | 3 | -10
COc1ccc2nc(NC(=O)c3ccco3)sc2c1 | -5 | -3 | 3 | -57 | -8
C[C@H](CO)N1C[C@H](C)[C@H](CN(C)C(=O)C2CC2)Oc2ncc(/C=C/c3ccccc3)cc2C1=O | 7 | . | . | . | .
O=C(Nc1ccc2c(c1)CCC2)c1cc(F)cc(F)c1 | -6 | -4 | 1 | 47* | 83*
CC(=O)c1ccc(NC(=O)CCc2nnc3ccc(N4CCC5(CC4)OCCO5)nn23)cc1 | -2 | -1 | 13 | 54* | 31
Cc1ccc(S(=O)(=O)Nc2ccc3c(c2)C(=O)N([C@H](C)CO)C[C@@H](C)[C@H](CN(C)Cc2ccc(Cl)c(Cl)c2)OCCCC[C@H](C)O3)cc1 | 2 | 6 | . | -3 | .
CCCCc1nc2cc(C(=O)N3CCCC(OCCC)C3)ccc2o1 (stereo not given) | 0 | -5 | 19 | 64* | ?
COc1ccc(N=C2S/C(=C\c3cc(C)n(C)c3C)C(=O)N2CC(C)C)cc1 | . | . | . | 2 | -1
COc1ccc2c(c1OC)C(=O)N1C(C(=O)O)Cc3c([nH]c4ccccc34)C21 (stereo not given) | . | . | 0 | -14 | .
Cc1cccc(NC(=O)c2ccc(-c3ccccc3[N+](=O)[O-])o2)c1 | -32* | 3 | -1 | 8 | 26
COc1cc(NC(=O)C/C(C)=N/NC(=O)C(=O)NCCO)c(OC)cc1Cl | -52* | . | -4 | . | .
CCN(Cc1ccccc1)S(=O)(=O)c1ccc(C(=O)N(CCCN(C)C)c2nc3c(F)cccc3s2)cc1 | -48* | 4 | -3 | -6 | -13
COc1ccc(OCc2cccc(C(=O)O)c2)cc1 | . | . | . | -86 | -96
Cc1nc2c(OCc3ccc(Cl)cc3)cccn2c1N(C)C(=O)CCC1CCCC1 | 4 | 0 | 2 | 10 | .
Cc1ccc2nc(Cl)c(/C=C/C(=O)c3ccco3)cc2c1 | -4 | 0 | 1 | 50* | .
SMILES | Ecoli rRNA inh | AF4-AF9 inh | Wnt bcat act | esBAF inh | MITF TRPM1 HTS
O=C(Cn1cnc2ccccc2c1=O)c1ccc2ccccc2c1 | . | . | . | 35 | 52
CN(C)S(=O)(=O)c1cc(NC(=O)CNCc2ccccc2)ccc1Cl | 2 | -3 | -1 | . | 10
COc1ccc(C(=O)Nc2nc(C)cs2)cc1S(=O)(=O)N1CCOCC1 | 5 | 5 | -2 | 7 | .
COc1ccccc1C1CCN(c2ccc([N+](=O)[O-])c(OC)c2)CC1 | -15 | 9 | 2 | 55* | 34
CCC(=O)Nc1nnc(/C=C/c2ccccc2)s1 | 9 | 3 | 1 | 61* | 76
COc1ccc(-c2nnc(SCc3ccccc3F)o2)cc1OC | . | . | . | 66* | 71
CC(=O)Nc1ccccc1C(=O)N1CCc2ccccc21 | . | . | -1 | 0 | -17
